Test in all cases: DAPPL (digital affinity profiling via proximity ligation, sequencing); 10 mM Tris-HCl pH 7.5, 50 mM NaCl, 1 mM DTT, 4% glycerol, room temperature, 30 min; GST-TFs on glutathione beads, 16-mer random dsDNA library, 0.1% formaldehyde crosslink after washing; high values mean tight binding
Common to all, as to settings: protein: recombinant; tags: N-terminal GST; dsDNA, one strand shown

The target of one assay is T1, ELK1 (Homo sapiens, UniProt P19419 1-428).
T1 sequence: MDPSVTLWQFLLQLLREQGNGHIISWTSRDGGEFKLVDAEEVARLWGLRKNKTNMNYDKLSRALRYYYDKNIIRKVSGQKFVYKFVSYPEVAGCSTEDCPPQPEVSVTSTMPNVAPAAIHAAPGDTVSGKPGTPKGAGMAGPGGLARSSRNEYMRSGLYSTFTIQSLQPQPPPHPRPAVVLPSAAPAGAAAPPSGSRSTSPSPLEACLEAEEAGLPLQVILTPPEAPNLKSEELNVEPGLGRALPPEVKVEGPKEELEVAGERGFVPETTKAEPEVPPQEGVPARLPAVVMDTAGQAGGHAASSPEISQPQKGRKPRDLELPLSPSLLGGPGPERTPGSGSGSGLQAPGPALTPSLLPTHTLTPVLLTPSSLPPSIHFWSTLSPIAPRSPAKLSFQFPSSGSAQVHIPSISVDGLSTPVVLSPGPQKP
The method in brief: (§1)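 A tag-only sample was pooled with DNA-barcoded human transcription factors that had been expressed in yeast as GST fusions and captured on glutathione beads. The pools were incubated for 30 min at room temperature with 200 nmole of a random double-stranded 16-mer DNA library in Tris/NaCl/DTT/glycerol buffer, then washed, crosslinked with 0.1% formaldehyde, proximity-ligated (BsaI/T4 ligase, 1 h, 37 °C), PCR-amplified and sequenced on an Illumina NextSeq500. Binding signal is each hexamer's read frequency for a factor divided by its frequency for the tag-only sample.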

The next assay concerns the target T2, ERG (Homo sapiens, UniProt P11308 1-479).
T2 sequence: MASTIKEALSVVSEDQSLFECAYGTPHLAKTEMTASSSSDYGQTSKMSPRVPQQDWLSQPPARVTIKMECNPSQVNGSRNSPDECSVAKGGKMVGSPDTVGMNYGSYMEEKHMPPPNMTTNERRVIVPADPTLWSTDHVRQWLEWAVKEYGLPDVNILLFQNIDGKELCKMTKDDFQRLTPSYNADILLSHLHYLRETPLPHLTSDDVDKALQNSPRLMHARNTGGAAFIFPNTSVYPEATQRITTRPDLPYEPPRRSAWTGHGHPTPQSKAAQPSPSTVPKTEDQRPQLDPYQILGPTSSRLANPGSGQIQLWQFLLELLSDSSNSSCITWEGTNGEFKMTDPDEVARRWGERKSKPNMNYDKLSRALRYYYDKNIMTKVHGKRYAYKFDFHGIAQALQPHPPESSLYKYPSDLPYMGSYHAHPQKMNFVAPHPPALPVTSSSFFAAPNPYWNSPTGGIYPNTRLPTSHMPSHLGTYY
In outline: as §1

A further assay deals with T3, EHF (Homo sapiens, UniProt Q9NZC4 1-300).
T3 sequence: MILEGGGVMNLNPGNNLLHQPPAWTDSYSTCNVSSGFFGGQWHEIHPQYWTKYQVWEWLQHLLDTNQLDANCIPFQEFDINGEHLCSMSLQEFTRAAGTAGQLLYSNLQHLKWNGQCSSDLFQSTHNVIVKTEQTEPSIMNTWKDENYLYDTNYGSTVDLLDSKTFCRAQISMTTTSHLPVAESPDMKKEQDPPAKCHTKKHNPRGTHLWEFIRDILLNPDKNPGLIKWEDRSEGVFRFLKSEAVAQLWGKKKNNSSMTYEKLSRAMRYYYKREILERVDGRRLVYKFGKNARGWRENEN
In outline: as §1

For another assay, the target named is ETV5 (Homo sapiens, UniProt P41161 1-510). In outline: as §1
ETV5, sequence (P41161 whole entry): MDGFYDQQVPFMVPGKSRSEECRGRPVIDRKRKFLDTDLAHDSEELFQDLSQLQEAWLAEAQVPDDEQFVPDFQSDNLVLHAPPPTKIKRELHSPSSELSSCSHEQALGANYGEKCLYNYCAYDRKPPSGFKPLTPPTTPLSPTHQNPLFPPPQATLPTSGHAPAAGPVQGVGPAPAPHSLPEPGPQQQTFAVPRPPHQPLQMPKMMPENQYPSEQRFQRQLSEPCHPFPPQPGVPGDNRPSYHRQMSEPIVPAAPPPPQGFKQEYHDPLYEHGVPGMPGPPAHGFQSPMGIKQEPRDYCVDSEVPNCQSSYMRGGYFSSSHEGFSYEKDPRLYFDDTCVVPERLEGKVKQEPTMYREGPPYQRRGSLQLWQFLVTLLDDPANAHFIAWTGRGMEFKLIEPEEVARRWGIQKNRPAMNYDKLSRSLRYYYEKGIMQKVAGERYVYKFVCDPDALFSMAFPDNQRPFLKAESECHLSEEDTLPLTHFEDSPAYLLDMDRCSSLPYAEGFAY
The target of a further assay is T4, SPIC (Homo sapiens, UniProt Q8N5J4 1-248).
T4 sequence: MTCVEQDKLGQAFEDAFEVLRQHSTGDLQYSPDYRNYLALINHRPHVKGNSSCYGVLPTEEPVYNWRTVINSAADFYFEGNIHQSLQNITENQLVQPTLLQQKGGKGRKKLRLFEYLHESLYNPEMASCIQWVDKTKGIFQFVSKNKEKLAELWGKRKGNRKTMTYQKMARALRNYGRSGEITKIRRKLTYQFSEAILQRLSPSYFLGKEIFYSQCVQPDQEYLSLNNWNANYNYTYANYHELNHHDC
In outline: as §1

For the next assay, the target named is ELF4 (Homo sapiens, UniProt Q99607 1-663). In outline:
as §1

A further assay deals with T5, ELK4 (Homo sapiens, UniProt P28324-2 1-405).
T5 sequence: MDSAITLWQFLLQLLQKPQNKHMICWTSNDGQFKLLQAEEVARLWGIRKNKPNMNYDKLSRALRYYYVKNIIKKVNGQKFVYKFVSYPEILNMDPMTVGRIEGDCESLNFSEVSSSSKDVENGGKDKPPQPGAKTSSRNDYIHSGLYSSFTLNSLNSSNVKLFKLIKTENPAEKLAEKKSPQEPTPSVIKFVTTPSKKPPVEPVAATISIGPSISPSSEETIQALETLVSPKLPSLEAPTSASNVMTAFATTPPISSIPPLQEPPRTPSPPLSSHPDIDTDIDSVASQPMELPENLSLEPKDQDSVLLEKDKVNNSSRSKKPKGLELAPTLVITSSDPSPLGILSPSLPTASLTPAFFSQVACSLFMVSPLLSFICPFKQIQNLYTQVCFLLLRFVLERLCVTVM
In outline:
as §1

Another assay deals with T6, ELF3 (Homo sapiens, UniProt P78545 1-371).
T6 sequence: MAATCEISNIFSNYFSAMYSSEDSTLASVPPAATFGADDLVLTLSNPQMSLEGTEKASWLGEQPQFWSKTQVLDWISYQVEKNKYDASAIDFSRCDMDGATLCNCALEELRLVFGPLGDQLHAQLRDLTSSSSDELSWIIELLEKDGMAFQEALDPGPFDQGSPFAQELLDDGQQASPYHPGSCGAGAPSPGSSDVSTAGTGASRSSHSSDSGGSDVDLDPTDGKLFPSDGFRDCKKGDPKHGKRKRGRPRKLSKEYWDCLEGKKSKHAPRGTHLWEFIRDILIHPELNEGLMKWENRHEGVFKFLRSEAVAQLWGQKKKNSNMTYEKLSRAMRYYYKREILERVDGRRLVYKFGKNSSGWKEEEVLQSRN
In outline:
as §1

Another assay has as its target T7, ERF (Homo sapiens, UniProt P50548 1-548).
T7 sequence: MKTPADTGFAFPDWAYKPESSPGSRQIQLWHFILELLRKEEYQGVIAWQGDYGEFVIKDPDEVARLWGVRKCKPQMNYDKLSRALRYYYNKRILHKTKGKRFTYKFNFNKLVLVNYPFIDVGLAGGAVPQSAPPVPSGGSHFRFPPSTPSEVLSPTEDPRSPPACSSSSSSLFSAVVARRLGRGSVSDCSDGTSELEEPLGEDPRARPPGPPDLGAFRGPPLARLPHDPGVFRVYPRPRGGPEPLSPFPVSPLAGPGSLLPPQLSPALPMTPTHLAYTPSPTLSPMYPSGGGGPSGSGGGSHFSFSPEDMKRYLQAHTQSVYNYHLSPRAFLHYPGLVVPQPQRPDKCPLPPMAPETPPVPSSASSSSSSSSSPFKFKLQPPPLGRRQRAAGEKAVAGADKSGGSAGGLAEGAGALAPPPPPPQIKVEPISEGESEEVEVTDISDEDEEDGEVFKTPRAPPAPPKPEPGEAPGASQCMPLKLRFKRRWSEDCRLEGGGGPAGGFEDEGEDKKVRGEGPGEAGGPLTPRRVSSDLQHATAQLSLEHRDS
In outline:
as §1

A further assay addresses T8, ETV3L (Homo sapiens, UniProt Q6ZN32 1-361).
T8 sequence: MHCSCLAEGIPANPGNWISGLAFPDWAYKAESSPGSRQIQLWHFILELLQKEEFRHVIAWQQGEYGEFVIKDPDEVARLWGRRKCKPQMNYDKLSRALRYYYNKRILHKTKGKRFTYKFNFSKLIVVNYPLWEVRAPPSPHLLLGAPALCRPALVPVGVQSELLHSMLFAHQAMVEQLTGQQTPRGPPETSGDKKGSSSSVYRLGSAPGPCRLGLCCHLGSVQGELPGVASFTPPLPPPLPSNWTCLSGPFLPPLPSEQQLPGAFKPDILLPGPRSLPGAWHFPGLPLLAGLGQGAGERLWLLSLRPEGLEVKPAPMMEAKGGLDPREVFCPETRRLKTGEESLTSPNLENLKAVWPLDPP
In outline: as §1

The next assay deals with T9, ETS2 (Homo sapiens, UniProt P15036 1-469).
T9 sequence: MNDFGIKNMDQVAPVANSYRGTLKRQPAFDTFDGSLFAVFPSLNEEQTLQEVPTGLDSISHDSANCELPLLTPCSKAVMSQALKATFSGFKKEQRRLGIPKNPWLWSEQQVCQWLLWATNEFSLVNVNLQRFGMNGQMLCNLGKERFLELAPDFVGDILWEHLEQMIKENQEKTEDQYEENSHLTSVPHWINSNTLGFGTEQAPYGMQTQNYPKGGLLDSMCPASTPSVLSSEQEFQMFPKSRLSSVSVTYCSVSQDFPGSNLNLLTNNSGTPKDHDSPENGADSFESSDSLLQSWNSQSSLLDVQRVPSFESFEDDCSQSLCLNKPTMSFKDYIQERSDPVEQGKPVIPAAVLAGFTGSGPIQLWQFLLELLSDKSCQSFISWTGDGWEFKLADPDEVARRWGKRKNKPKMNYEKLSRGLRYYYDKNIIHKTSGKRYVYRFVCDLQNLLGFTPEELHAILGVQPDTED
In outline: as §1

The next assay deals with T10, SPDEF (Homo sapiens, UniProt O95238 1-335).
T10 sequence: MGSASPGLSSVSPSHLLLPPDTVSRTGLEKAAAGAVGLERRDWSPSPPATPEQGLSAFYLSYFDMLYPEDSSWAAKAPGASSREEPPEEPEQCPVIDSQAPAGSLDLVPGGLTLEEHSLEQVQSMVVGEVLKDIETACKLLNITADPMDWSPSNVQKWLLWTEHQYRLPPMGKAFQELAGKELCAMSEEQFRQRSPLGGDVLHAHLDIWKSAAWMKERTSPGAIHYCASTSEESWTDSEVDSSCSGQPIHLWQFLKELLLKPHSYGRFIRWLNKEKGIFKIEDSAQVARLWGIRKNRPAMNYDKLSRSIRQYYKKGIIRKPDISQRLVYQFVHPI
The method in brief: as §1

The next assay concerns the target T11, ETV3 (Homo sapiens, UniProt P41162-2 1-143).
T11 sequence: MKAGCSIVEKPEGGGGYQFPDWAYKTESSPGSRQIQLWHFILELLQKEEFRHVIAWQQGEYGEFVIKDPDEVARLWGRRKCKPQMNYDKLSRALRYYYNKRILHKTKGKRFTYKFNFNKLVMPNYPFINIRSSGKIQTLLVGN
In outline: as §1

A further assay concerns the target ETV6 (Homo sapiens, UniProt P41212 1-452). In outline: as §1
A further assay has as its target T12, GABPA (Homo sapiens, UniProt Q06546 1-454).
T12 sequence: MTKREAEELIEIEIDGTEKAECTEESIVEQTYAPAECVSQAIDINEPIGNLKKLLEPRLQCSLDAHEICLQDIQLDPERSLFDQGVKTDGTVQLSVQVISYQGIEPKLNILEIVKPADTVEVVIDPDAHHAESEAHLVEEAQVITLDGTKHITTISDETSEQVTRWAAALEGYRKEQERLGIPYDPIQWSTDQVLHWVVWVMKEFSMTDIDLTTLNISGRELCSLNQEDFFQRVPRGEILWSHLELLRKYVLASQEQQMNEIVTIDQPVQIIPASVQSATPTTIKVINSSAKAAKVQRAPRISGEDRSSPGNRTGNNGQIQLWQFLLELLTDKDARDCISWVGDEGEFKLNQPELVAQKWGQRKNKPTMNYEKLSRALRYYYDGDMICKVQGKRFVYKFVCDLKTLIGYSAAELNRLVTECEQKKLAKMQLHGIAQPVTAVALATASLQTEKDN
In outline: as §1

A further assay concerns the target T13, ELK3 (Homo sapiens, UniProt P41970 1-407).
T13 sequence: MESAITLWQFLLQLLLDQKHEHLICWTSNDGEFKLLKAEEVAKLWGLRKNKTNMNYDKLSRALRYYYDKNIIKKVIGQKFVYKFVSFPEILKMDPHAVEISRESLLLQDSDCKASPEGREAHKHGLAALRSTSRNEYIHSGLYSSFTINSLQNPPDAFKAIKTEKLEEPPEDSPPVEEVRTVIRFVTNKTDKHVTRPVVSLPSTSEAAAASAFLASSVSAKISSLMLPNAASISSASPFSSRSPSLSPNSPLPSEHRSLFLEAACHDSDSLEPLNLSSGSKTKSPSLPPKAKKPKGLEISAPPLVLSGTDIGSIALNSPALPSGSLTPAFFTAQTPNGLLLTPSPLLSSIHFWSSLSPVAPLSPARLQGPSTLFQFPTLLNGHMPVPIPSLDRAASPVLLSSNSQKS
In outline: as §1

In a further assay the target is ETV1 (Homo sapiens, UniProt P50549 1-477). The method in brief: as §1
ETV1, sequence (P50549 whole entry): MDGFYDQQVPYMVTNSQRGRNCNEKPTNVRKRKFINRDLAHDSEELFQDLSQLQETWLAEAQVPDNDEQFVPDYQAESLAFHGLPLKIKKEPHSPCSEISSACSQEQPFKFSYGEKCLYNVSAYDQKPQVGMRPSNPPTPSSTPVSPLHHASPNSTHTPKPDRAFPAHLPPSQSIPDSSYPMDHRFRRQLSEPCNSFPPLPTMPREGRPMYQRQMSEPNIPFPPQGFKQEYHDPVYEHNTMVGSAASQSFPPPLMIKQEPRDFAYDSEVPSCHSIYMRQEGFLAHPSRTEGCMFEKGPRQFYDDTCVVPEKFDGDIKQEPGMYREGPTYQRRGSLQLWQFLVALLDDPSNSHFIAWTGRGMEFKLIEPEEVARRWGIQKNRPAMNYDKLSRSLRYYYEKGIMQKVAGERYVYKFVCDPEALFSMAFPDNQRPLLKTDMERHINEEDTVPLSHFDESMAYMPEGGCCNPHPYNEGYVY

ELF4, sequence (Q99607 whole entry): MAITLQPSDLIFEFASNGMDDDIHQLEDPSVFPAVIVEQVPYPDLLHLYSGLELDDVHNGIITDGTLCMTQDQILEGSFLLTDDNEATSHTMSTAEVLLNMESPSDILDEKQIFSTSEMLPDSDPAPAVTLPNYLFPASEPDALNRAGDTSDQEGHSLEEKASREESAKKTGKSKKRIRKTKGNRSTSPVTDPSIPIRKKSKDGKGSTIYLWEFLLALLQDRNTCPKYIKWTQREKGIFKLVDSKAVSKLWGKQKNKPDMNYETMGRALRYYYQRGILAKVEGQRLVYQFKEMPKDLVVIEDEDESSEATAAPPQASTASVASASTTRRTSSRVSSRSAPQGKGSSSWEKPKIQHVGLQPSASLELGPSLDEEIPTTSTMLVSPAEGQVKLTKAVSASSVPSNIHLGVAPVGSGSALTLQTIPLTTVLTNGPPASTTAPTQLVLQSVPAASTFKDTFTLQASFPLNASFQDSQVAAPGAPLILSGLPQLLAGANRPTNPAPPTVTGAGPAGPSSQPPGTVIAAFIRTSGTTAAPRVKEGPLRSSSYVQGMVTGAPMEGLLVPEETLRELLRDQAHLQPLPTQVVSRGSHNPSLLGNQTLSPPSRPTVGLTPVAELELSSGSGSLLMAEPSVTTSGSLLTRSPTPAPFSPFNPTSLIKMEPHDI
ETV6, sequence (P41212 whole entry): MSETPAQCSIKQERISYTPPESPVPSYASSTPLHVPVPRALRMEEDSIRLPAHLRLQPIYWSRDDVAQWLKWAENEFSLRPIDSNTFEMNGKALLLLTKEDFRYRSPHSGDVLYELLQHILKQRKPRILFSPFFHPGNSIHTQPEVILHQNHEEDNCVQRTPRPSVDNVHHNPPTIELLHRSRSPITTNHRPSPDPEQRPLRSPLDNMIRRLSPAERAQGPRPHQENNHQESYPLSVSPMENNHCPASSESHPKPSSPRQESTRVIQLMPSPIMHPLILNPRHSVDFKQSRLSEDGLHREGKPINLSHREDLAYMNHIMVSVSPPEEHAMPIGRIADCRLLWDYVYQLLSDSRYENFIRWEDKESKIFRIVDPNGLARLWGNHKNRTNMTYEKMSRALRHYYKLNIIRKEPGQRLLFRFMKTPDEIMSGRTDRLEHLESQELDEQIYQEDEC

Take TGGGTG: the binding signal with ELK1 was 1.09 fold enrichment (6-mer frequency, TF over GST control); with ERG, 1.01 fold enrichment (6-mer frequency, TF over GST control); with EHF, 1.01 fold enrichment (6-mer frequency, TF over GST control); with ETV5 it was 1.02 fold enrichment (6-mer frequency, TF over GST control); with SPIC it was 1.03 fold enrichment (6-mer frequency, TF over GST control); with ELF4 it was 1.01 fold enrichment (6-mer frequency, TF over GST control). The binding signal was 1.07 fold enrichment (6-mer frequency, TF over GST control) with ELK4; 1.03 fold enrichment (6-mer frequency, TF over GST control) in the assay with ELF3; 1.06 fold enrichment (6-mer frequency, TF over GST control) with ERF; 1.08 fold enrichment (6-mer frequency, TF over GST control) in the assay with ETV3L; 1.07 fold enrichment (6-mer frequency, TF over GST control) with ETS2; 1.01 fold enrichment (6-mer frequency, TF over GST control) in the assay with SPDEF. Also, the binding signal with ETV3 is 1 fold enrichment (6-mer frequency, TF over GST control); with ETV6, 1.21 fold enrichment (6-mer frequency, TF over GST control).
Take AGCTCG: the binding signal is 1.04 fold enrichment (6-mer frequency, TF over GST control) with GABPA; 1.04 fold enrichment (6-mer frequency, TF over GST control) with ELK3; 1.04 fold enrichment (6-mer frequency, TF over GST control) with ETV5; 1.01 fold enrichment (6-mer frequency, TF over GST control) with ETV1; 1.08 fold enrichment (6-mer frequency, TF over GST control) with ERF; 1.01 fold enrichment (6-mer frequency, TF over GST control) in the assay with ETS2.

These data come from PMC7862700, “An all-to-all approach to the identification of sequence-specific readers for epigenetic DNA modifications on cytosine”.
